Measured values taken from PubChem BioAssay (EPA / NIEHS).
Active and inactive are the calls of the source. How the source made its calls: active means hit-call score of the fitted dose curve at least 0.9, where 1 is the maximum; inactive means score below 0.9.

Experiments:
[1] = molecular target: Transcription factor E2F1 (Homo sapiens) (UniProt Q01094); assay: ATG_E2F_CIS: Attagene CIS-FACTORIAL HepG2 Assay for human E2F Transcription Factor 1 (AID 2282935); conditions: HepG2 Attagene cis-reporter, E2F reporter RNA transcripts; actives raise or lower the signal
How it was run: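 First, HepG2 cells were transfected with reporter transcription units. Next, they were dosed for 24 h. Then RNA was isolated, converted to cDNA, PCR-amplified, FAM-labeled, HpaI-digested and analyzed by capillary electrophoresis.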

[2] = ATG_E_Box_CIS: Attagene CIS-FACTORIAL HepG2 Assay for human Enhancer Box (E-box) (AID 2282936); conditions: HepG2 E-box cis-reporter transcription, actives raise or lower the signal
How it was run: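 Endogenous transcription factor activity was sensed in human HepG2 liver cells through transfected cis-promoter reporter units. After 24 h of dosing, total RNA was reverse-transcribed and reporter cDNA resolved by capillary electrophoresis.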

[3] = ATG_M_61_CIS: Attagene CIS-FACTORIAL HepG2 Assay for M61 Transcription Factor (Internal Marker) (AID 2282937); conditions: HepG2 Attagene CIS-FACTORIAL M61 internal marker reporter; actives raise or lower the signal
How it was run: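 Readout: fluorescent reporter mRNA fragments resolved by capillary electrophoresis after RT-PCR. Transiently transfected human HepG2 cells carried MRTU constructs reporting endogenous TF activity; 24 h chemical exposure; gain or loss of signal fitted relative to DMSO.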

[4] = ATG_EGR_CIS: Attagene CIS-FACTORIAL HepG2 Assay for human Early Growth Response 1 (EGR1) (AID 2282938); conditions: HepG2 Attagene CIS-FACTORIAL EGR reporter mRNA; actives raise or lower the signal
How it was run: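 Read-out: fluorescent reporter-mRNA fragments resolved by capillary electrophoresis after RT-PCR, 24 h post-dose in transiently transfected HepG2. Endogenous transcription-factor activity reported via cis-element-regulated reporter units; gain or loss fitted relative to DMSO.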

[5] = ATG_M_19_CIS: Attagene CIS-FACTORIAL HepG2 Assay for M19 Transcription Factor (Internal Marker) (AID 2282939); conditions: HepG2 Attagene CIS-FACTORIAL M19 internal marker reporter; actives raise or lower the signal
How it was run: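 Transfect HepG2 with MRTU reporter library → dose chemical, 24 h → isolate total RNA, reverse-transcribe with oligo(dT) → PCR, 6-FAM label, HpaI cut (2 h, 37 C) → capillary electrophoresis. Bidirectional fit vs DMSO.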

[6] = ATG_ERE_CIS: Attagene CIS-FACTORIAL HepG2 Assay for Estrogen Response Element (ERE) (AID 2282940); conditions: HepG2 ERE cis-reporter, Attagene RNA transcript; actives raise or lower the signal
How it was run: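 Transient MRTU transfection of human HepG2; cis-element promoters; 24 h dosing; total RNA → RT (oligo dT) → PCR → 6-FAM primer extension → HpaI digest → CE fluorescence. Bidirectional fit, DMSO baseline.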

[7] = molecular target: Hepatocyte nuclear factor 3-beta (Homo sapiens) (UniProt Q9Y261); assay: ATG_FoxA2_CIS: Attagene CIS-FACTORIAL HepG2 Assay for human Forkhead box A2 (FOXA2) (AID 2282942); conditions: HepG2 cis-reporter transcription factor activity, 24 h; actives raise or lower the signal
How it was run: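 Readout: fluorescent reporter transcripts resolved by capillary electrophoresis after RT-PCR. Transiently transfected HepG2, 24 h compound exposure, endogenous TF activity at cis promoter elements. Gain or loss of signal fitted relative to DMSO.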

[8] = ATG_FoxO_CIS: Attagene CIS-FACTORIAL HepG2 Assay for human Forkhead box O (FoxO) (AID 2282943); conditions: HepG2 Attagene cis-reporter, FoxO element, mRNA; actives raise or lower the signal
How it was run: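 Values reflect reporter mRNA induction or loss in HepG2 cells 24 h post-dosing, fitted bidirectionally with DMSO as negative control and baseline. Detection used RT-PCR and fluorescence capillary electrophoresis.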

[9] = ATG_Ets_CIS: Attagene CIS-FACTORIAL HepG2 Assay for human Erythroblast Transformation Specific (ETS) (AID 2282941); conditions: HepG2 ETS cis-reporter transcription, actives raise or lower the signal
How it was run: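 Cis-regulated reporter mRNA induction in HepG2 (transient transfection), 24 h exposure, RT-PCR plus capillary electrophoresis detection; DMSO serves as negative control and baseline.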

[10] = ATG_GATA_CIS: Attagene CIS-FACTORIAL HepG2 Assay for human GATA Binding Protein (AID 2282944); conditions: HepG2 GATA cis-element reporter, Attagene multiplex mRNA; actives raise or lower the signal
How it was run: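 Transient MRTU transfection, HepG2, 24 h compound exposure. Total RNA → oligo(dT) RT → PCR → 6-FAM primer extension → HpaI cut → CE. Bidirectional fit vs DMSO.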

Hepatocyte nuclear factor 3-beta (Homo sapiens), sequence (Q9Y261 whole entry, looked up): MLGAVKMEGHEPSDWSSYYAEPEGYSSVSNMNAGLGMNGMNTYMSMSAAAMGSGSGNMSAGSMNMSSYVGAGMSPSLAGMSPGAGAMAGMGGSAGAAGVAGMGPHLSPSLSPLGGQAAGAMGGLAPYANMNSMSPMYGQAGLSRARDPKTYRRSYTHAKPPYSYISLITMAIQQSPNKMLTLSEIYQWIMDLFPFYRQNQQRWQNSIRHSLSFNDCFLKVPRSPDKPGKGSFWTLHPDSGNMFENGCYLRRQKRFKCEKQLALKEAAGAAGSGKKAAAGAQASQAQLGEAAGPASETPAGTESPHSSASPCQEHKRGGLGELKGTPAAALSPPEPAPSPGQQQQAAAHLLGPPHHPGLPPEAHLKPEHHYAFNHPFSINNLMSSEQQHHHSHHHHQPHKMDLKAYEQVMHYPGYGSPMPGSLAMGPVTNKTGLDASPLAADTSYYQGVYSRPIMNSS
Transcription factor E2F1 (Homo sapiens), sequence (Q01094 whole entry, looked up): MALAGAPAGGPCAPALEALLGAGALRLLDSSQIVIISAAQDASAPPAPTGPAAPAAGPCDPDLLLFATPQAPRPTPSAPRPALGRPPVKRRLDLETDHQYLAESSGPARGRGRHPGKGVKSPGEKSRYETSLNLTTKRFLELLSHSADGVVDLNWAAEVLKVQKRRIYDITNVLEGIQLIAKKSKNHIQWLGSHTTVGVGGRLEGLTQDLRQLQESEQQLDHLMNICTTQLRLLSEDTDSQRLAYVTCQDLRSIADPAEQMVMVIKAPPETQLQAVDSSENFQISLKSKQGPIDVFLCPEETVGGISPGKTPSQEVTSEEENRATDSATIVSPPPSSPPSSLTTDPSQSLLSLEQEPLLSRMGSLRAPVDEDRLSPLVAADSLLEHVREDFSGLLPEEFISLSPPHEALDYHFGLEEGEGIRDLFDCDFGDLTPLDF

Structure (SMILES)	outcome [1]	outcome [2]	outcome [3]	outcome [4]	outcome [5]	outcome [6]	outcome [7]	outcome [8]	AC50 [6]	outcome [9]	outcome [10]	AC50 [4]
OCC1CO1 (stereo not drawn)	inactive	inactive	inactive	inactive	inactive	inactive	inactive	inactive				
CC(Cc1ccc(OCC(=O)O)cc1)NCC(O)c1csc(C(F)(F)F)n1 (stereo not drawn)	inactive	inactive	inactive	inactive	inactive	inactive	inactive	inactive				
c1nc[nH]n1	inactive		inactive	inactive	inactive		inactive	inactive	29 µM (active)	inactive		
CCOS(=O)(=O)OCC	inactive	inactive	inactive	inactive	inactive	inactive	inactive	inactive		inactive	inactive	
CC(O)C(F)(F)C(F)(F)F (stereo not drawn)	inactive	inactive	inactive	inactive	inactive	inactive	inactive	inactive			inactive	
CCCCc1ccc(O)cc1	inactive	inactive	inactive	inactive	inactive		inactive	inactive	7.43 µM (active)		inactive	
CC(C)CBr	inactive	inactive	inactive	inactive	inactive	inactive	inactive	inactive		inactive	inactive	
NC(=O)C(F)(F)C(F)(F)F	inactive	inactive	inactive	inactive	inactive	inactive	inactive	inactive				
CSC(C)(C)C=NO	inactive	inactive	inactive	inactive	inactive	inactive	inactive	inactive				
COP(N)(=S)OC	inactive	inactive	inactive	inactive	inactive	inactive	inactive	inactive			inactive	
CCOP(=S)(NC(C)C)Oc1ccccc1C(=O)OC(C)C (stereo not drawn)	inactive	inactive	inactive	inactive	inactive		inactive	inactive	11.3 µM (active)		inactive	
O=P1(N(CCCl)CCCl)NCCCO1 (stereo not drawn)	inactive	inactive	inactive	inactive	inactive		inactive	inactive	3.3 µM (active)	inactive	inactive	
O=C(O)C1C(C(=O)O)C2(Cl)C(Cl)=C(Cl)C1(Cl)C2(Cl)Cl (stereo not drawn)	inactive	inactive	inactive	inactive	inactive	inactive	inactive	inactive			inactive	
CC(Cl)(Cl)C(=O)O	inactive	inactive	inactive	inactive	inactive	inactive	inactive	inactive		inactive	inactive	
FC(F)(F)C(F)(C(F)(F)F)C(F)(F)C(F)(F)CC1CO1 (stereo not drawn)	inactive	inactive	inactive	inactive	inactive	inactive	inactive	inactive		inactive	inactive	
CCOP(=S)(OCC)SCn1nnc2ccccc2c1=O	inactive	inactive	inactive		inactive		inactive	inactive	7.39 µM (active)		inactive	9.67 µM (active)
O=C(O)C(F)(F)OC(F)(F)C(F)(F)OC(F)(F)F	inactive	inactive	inactive	inactive	inactive	inactive	inactive	inactive			inactive	
O=C(CBr)OCc1ccccc1	inactive	inactive	inactive	inactive	inactive		inactive	inactive	100 µM (active)		inactive	
CC(C)(C)c1ccc(O)cc1	inactive	inactive	inactive	inactive	inactive		inactive	inactive	3.14 µM (active)		inactive	
ClC(Cl)(Cl)c1ccccc1	inactive	inactive	inactive	inactive	inactive		inactive	inactive	45.1 µM (active)		inactive	
CC(C)(C)N(NC(=O)c1ccc(Cl)cc1)C(=O)c1ccccc1	inactive	inactive	inactive	inactive	inactive	inactive	inactive	inactive		inactive	inactive	
Nc1ccc([N+](=O)[O-])cc1Cl	inactive	inactive	inactive	inactive	inactive	inactive	inactive	inactive			inactive	
CCOP(=S)(OCC)SCSCC	inactive	inactive	inactive	inactive	inactive		inactive	inactive	14.9 µM (active)			
COCCOCCO	inactive	inactive	inactive	inactive	inactive	inactive	inactive	inactive			inactive	
C=C(C)C(=O)OCC1CO1 (stereo not drawn)	inactive	inactive	inactive	inactive	inactive	inactive	inactive	inactive		inactive	inactive	
CCCCC(CC)COC(=O)c1c(Br)c(Br)c(Br)c(Br)c1C(=O)OCC(CC)CCCC (stereo not drawn)	inactive	inactive	inactive	inactive	inactive	inactive	inactive	inactive			inactive	
O=C(O)C=CC(F)(C(F)(F)F)C(F)(F)F	inactive	inactive	inactive	inactive	inactive	inactive	inactive	inactive				
